High-throughput results deposited in PubChem by National Center for Advancing Translational Sciences (NCATS).
This excerpt belongs to a sample that is enriched for hits.
KDM5B inh – KDM5B demethylase inhibition | 220,000 tested, 2.6% active | Q9UGL1 | KDM5B demethylase, FDH-coupled NADH fluorescence (FDH is formaldehyde dehydrogenase) | Potency, µM (titrated, usually from 57.7 µM), actives largely listed as inhibitors | AID 1347165; active means well fitted inhibition curve with a large enough effect; further: 0% is about no effect; nearly all actives have a fitted effect of over 70% in size
Target sequence (Q9UGL1 whole entry, looked up): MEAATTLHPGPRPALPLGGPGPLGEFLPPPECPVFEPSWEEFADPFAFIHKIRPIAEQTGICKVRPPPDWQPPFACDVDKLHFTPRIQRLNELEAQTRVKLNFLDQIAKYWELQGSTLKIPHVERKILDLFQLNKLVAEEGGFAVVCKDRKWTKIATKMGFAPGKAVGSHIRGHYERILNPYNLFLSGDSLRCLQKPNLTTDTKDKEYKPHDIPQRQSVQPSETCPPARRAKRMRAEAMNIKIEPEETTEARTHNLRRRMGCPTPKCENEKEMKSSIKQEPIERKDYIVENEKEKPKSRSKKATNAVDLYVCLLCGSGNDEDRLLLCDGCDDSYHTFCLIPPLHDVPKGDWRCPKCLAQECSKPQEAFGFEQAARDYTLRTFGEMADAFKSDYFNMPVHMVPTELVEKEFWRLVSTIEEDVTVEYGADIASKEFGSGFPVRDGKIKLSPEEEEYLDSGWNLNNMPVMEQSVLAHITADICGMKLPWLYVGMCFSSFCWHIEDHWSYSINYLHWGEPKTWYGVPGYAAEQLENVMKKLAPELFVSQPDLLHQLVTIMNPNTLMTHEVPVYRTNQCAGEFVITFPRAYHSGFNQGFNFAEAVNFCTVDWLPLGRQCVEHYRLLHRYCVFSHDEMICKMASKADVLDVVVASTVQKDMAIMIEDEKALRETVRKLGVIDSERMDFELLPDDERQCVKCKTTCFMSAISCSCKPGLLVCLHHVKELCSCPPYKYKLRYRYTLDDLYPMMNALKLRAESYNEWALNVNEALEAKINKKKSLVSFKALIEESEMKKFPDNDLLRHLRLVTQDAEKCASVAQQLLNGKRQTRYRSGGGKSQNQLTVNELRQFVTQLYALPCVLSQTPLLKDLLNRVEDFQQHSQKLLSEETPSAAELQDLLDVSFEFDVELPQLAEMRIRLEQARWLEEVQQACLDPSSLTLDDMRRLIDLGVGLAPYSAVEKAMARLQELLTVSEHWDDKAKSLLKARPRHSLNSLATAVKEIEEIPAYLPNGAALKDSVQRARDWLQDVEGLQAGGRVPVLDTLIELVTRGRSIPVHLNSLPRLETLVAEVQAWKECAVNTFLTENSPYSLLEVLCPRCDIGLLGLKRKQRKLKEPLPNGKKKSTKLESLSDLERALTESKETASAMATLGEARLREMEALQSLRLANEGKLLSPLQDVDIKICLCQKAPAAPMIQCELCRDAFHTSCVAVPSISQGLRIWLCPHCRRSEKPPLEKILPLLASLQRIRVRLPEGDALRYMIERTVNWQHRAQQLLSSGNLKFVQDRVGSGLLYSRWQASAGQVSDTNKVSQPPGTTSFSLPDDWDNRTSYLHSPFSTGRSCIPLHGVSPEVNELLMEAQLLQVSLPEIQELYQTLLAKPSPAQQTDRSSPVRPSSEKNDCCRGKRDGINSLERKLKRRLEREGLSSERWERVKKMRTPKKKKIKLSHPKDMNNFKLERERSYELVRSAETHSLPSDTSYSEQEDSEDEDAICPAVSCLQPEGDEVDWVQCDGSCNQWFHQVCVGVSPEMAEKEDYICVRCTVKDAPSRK
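Compound dilutions met 200 nM (final) KDM5BΔAP for 10 min at room temperature before substrate addition. The substrate mix held 12.5 µM H3K4me3 with cofactors 25 µM α-ketoglutarate and 50 µM Fe²⁺. NADH signal gain over 30 min defined activity.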
Active calls of the source: *; i = inactive. Potency means the concentration at half of the fitted maximal effect.

SMILES	KDM5B inh
COc1ccc2oc(=O)cc(CN3CCN(C(=O)c4ccc(OC)c(OC)c4)CC3)c2c1	i
CCN1C(=O)N/C(=C/c2cn(CC)c3ccccc23)C1=O	i
COCCNC(=O)c1cccc2c1-c1ccccc1C2=O	i
O=C1/C(=C/c2cccc(Br)c2)Cc2ccccc21	i
COC(=O)CNC(=O)c1ccc2nccn2c1	112µM*
COc1ccc(C(=O)NCC2Cn3cccc3C(=O)N2C)cc1OC (centres undefined)	i
Cc1ccc(-c2cc3c(nc2-c2ccccc2)nc(C(=O)NCCN(C)C)n3C)cc1	i
COc1cc(C(=O)OCC(=O)NC(C)C(C)C)cc(Cl)c1OC (centres undefined)	i
O=C(O)Cn1cc(C(C(=O)O)N2CCN(Cc3ccncc3)CC2)c2ccccc21 (centres undefined)	i
COCCNC(=O)c1sc(NCc2ccco2)nc1C	i
CCOc1ccc2nc(NC(=O)c3nn(C(C)C)c(=O)c4ccccc34)sc2c1	i
COc1cc(OC)cc(OCC(=O)NC2CCCCCC2)c1	i
CC(C)(C)CNC(=O)c1nc[nH]c1C(=O)N1CCCC1	i
CC1(C)CNC(=O)c2nc(CCN3CCCc4ccccc43)[nH]c2C1	16µM*
CCCNc1c(NC(=O)Nc2ccc(C)cc2)c(=O)oc2ccccc12	i
COc1ccc(NC(=O)C2CCN(c3cnccn3)CC2)cc1Cl	i
CC(C)(C)c1ccc(C(=O)NC(Nc2ccc(I)cc2)C(Cl)(Cl)Cl)cc1 (centres undefined)	i
Cc1ccc(-c2cc(C(=O)N3CCC(c4nc(C5CCOCC5)no4)C3)c3ccccc3n2)cc1C (centres undefined)	25µM*
Cc1ccc(CCC(=O)N[C@H](C2CCNCC2)C2CC(O)C2)cc1C (some centres undefined)	i
COc1ccc(-c2cc(-c3ccc([S+](C)(=O)[O-])cc3)cn3cncc23)cc1	i
Cc1[nH]c2ccccc2c1C(=O)C(C)OC(=O)c1ccc2c(c1)NC(=O)CS2 (centres undefined)	i
CC(=O)NC1(C)CCN(Cc2cnc(-c3ccccc3)s2)CC1	i
Cc1cc(NC(=O)C(C)OC(=O)/C(=C/c2cccs2)c2cccs2)on1 (centres undefined)	i
CCn1c(CO)nnc1C1CC(NC(=O)c2sccc2N)C1 (centres undefined)	11µM*
O=C(c1ccccc1F)N1CCC(n2cc(-c3nc(-c4ccccc4)no3)nn2)C1 (centres undefined)	i
SMILES	KDM5B inh
CCCS(=O)(=O)N1CCC(c2noc(-c3cccnc3)n2)C1 (centres undefined)	i
COc1ccc(-c2noc(-c3nnn4c3COC(c3ccc(Cl)cc3)C4)n2)cc1F (centres undefined)	i
COc1ccc(Cn2c3c(c(=O)n2Cc2ccccc2)CCN(C(=O)Cc2cccc(Cl)c2)C3)cc1	i
O=C(O)C1(Oc2ccc3ncccc3c2)CCN(Cc2ccncc2)CC1	16µM*
O=C(Cc1ccc(C(F)(F)F)cc1)NCCc1ccccn1	i
COc1ccccc1-c1nc(-c2nnn3c2COC(c2ccccc2Cl)C3)no1 (centres undefined)	28µM*
Cc1ccc(-c2nc(C(=O)N3CCN(c4ccc(C)cc4C)CC3)no2)cc1	i
COCc1ccc2c(c1)c(OC(C)(C)C(=O)Nc1ccc(OC)cc1)nn2Cc1cccnc1	i
CNC(=O)[C@@H]1CN(C(=O)c2ccc3cc[nH]c3c2)C[C@H]1C1CCN(C)CC1	20µM*
c1ccc(-n2nnnc2CSc2nnc(N3CCOCC3)n2-c2ccccc2)cc1	i
COCCCNS(=O)(=O)c1cccc2cc(C)cnc12	i
CN1CC2(CCN(C(=O)Cc3cccc(F)c3)CC2)CC1C(=O)N1CCOCC1 (centres undefined)	i
Cc1cc(C)c2c(C(=O)N3CCN(C)C4(CCN(C)CC4)C3)cc(C)nc2c1	25µM*
CC(C)C(=O)N[C@H]1[C@H](O)[C@H](O)C[C@@H]1c1ccc(N2CCOCC2)nc1	40µM*
Cn1nc(C2CCNCC2)c2c(C(=O)NC3CC3)cc(C3CC3)nc21	89µM*
CC(C)n1nc(C(=O)NCCCN2CCCC2=O)c2ccccc2c1=O	i
Cc1ccsc1CNC(=O)c1ccccn1	i
COC(=O)c1ccc(C(=O)NCCc2ccccc2)cc1	i
COC(=O)[C@@H]1Cc2c([nH]c3ccccc23)[C@H]2C[C@@H](NCCN3CCOCC3)C[C@@H](c3ccc(F)cc3)N21	i
Cc1ccc(C(=O)NC(Nc2cccc(C(F)(F)F)c2)C(Cl)(Cl)Cl)cc1 (centres undefined)	i
Cn1ccc2c(C(=O)NCc3cccnc3)nc(-c3ccccc3C(F)(F)F)cc21	35µM*
O=C(c1ccccc1)N1CCc2nc(C3CC3)nc(-c3ccc(Cl)cc3)c2C1	i
Cn1c(COc2ccc(Cl)cc2)n[nH]c1=S	i
COc1cccc(Cc2nc(-c3nnn4c3COC(c3ccc(Cl)cc3)C4)no2)c1 (centres undefined)	i
CC(c1ccccc1Cl)n1cnc2c1c(=O)n(C)c(=O)n2C (centres undefined)	i
SMILES	KDM5B inh
CC(C)c1nc(CNC(=O)c2ccc(NC3CCCCC3)nc2)no1	22µM*
Cc1cccc(NC(=O)C2(C#N)C(c3ccccc3)C2(C)C(=O)c2ccccc2)c1 (centres undefined)	i
CNC1CCc2nn(CC3CC3)c(=O)n2CC1 (centres undefined)	i
C#CCNC(=O)COC(=O)c1cccnc1Nc1cccc(C(F)(F)F)c1	i
O=C(O)c1cccnc1SCC(F)(F)F	i
COc1cc(-c2onc(C)c2C(=O)NCCC(c2ccccc2)c2ccccc2)cc(OC)c1OC	28µM*
CCN(CC)c1cc(CCC(=O)NCc2ccccc2OC)ccn1	25µM*
COc1ccc(-c2ccc3nnc(CNC(=O)C(C)Oc4ccccc4)n3n2)cc1 (centres undefined)	32µM*
C=CCNC(=O)c1ccc(Cn2ccn3nc4c(c3c2=O)CCCC4)cc1	i
COc1cc2c(cc1OC)C(CNC(=O)C1CC1)N(C(=O)NC(C)C)CC2 (centres undefined)	i
CC(=O)N1Cc2ccccc2CC2(CCCCN2CC2CCOCC2)C1 (centres undefined)	i
Cc1noc(NC(=O)CSc2nccn2-c2cccc(C)c2C)n1	i
Cc1[nH]c2ccccc2c1C(=O)C(C)OC(=O)c1cccc(F)c1 (centres undefined)	i
Cc1nc(-c2ccc(S(=O)(=O)Nc3cccc(C#N)c3)cc2)co1	i
COC(=O)NCCc1ccncc1	i
O=C1c2cnc(-c3ccccc3)nc2OCCN1Cc1ccc(F)cc1F	i
COc1ccc(Nc2nc(C(=O)OCC(=O)c3cccc(OC)c3)cs2)cc1	i
Cc1ccccc1OCC(=N)N	i
COc1ccc(C2CC(=O)NC(SCC(=O)Nc3ccccc3F)=C2C#N)cc1OC (centres undefined)	i
CN(C)C(=O)c1ccc2c(c1)n(Cc1ccc(F)cc1)c(=O)c1ccnn12	28µM*
CS(=O)(=O)OCCCOS(C)(=O)=O	i
CCC(=O)N1CCN(c2nc3c(s2)CC(C(=O)NCc2cccs2)CC3)CC1 (centres undefined)	i
